# Screening results (PubChem)
# A selection: hits, their analogues and other compounds. The true share with any hit is near 2%.
# Mcl1 Bid PPI = disrupts binding of human Mcl-1 to Bid peptide. TR-FRET Mcl-1/Bid-Dy647 peptide binding, 1536-well. inhibition, % at 21.7 µM. 0.97% of 220,000 active. AID 1021;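 active = compounds that cut the binding signal by more than half at the single screening dose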;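 note: His-tagged Mcl-1 with europium anti-His antibody binding Bid BH3 peptide; 0% = Mcl-1 plus peptide wells and 100% = peptide-only wells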
# Target sequence (Q07820 whole entry, looked up): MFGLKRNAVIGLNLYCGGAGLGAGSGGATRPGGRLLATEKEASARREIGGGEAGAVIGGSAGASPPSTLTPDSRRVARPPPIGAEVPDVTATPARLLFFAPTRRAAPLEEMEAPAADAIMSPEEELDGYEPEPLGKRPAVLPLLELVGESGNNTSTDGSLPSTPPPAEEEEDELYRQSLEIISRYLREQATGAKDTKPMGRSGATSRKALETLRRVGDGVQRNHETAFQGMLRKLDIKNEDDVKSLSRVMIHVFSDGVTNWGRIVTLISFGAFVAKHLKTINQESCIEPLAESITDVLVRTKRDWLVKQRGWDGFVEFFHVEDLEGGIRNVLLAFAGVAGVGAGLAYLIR
# MCL1-BIM inh = inhibitors of human MCL1 binding to BIM-BH3 peptide; GST-MCL1 / FITC-Bim-BH3 fluorescence polarization; AID 2057; 0.68% of 320,000 active; Q07820; inhibition, % at 10.9 µM;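 active = inhibition above the mean inhibition of all tested compounds plus 3 SD, set per campaign, cut at about 40% in these data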;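 note: 0% = DMSO wells and 100% = unlabeled Bim-BH3 peptide control; higher means more loss of mP so more displacement of Bim peptide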
# Bim-Mcl-1 = inhibitors of Bim-Mcl-1 interaction, human. Q07820. Bead-based flow cytometry, Bim peptide-Mcl-1 binding. inhibition, % at 10 µM. 0.1% of 190,000 active. AID 1009; in the data active = inhibition above about 40%;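 note: 0% = no compound tracer wells and 100% = peptide blocker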
# Mcl1 Noxa PPI = Mcl-1/Noxa interaction inhibition. TR-FRET Mcl-1/Noxa peptide binding, 2 h. inhibition, % at 21.7 µM. 1.5% of 220,000 active. AID 1022;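 active = compounds that cut the protein-peptide binding signal by more than 50% relative to plate controls in a single-dose test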;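 note: His-tagged Mcl-1 with rhodamine Noxa BH3 peptide and terbium anti-His antibody; 0% = Mcl-1 plus Noxa peptide wells and 100% = peptide-only wells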
# Bcl-xL conf = counter-screen for MCL1 inhibitors: confirmation of human Bcl-xL inhibitors | shares compounds with MCL1-BIM inh | GST-Bcl-xL / FITC-Bim BH3 peptide FP binding | inhibition, % at 10.9 µM | 54% of 1,700 active | AID 2166;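 active = inhibition above a cutoff equal to the mean inhibition of all tested compounds plus 3 SD, cut at about 30% in these data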;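 note: 0% = DMSO wells and 100% = unlabeled Bim BH3 control peptide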
# Target sequence (Q07817 whole entry, looked up): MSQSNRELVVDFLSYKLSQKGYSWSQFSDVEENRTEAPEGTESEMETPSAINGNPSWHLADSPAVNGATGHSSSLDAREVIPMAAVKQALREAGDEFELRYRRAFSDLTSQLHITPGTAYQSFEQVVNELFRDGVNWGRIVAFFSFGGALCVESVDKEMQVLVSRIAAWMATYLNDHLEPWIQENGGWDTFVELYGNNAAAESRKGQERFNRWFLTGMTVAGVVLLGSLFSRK
# MCL1 inh confirm = MCL1-BIM-BH3 interaction inhibition, confirmation | shares compounds with MCL1-BIM inh | GST-MCL1 / FITC-Bim-BH3 fluorescence polarization | inhibition, % at 10.9 µM | AID 2168 | 61% of 1,700 active;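 active = inhibition above the average of all tested compounds plus 3 SD, cut at about 40% in these data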;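 note: 0% = DMSO wells and 100% = unlabeled Bim-BH3 control peptide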
# The depositor's hits bear a star; x = not tested or not shown; + = active, no number.
SMILES,Mcl1 Bid PPI,MCL1-BIM inh,Bim-Mcl-1,Mcl1 Noxa PPI,Bcl-xL conf,MCL1 inh confirm
CCOC(=O)c1c(S(=O)(=O)Nc2ccc(C)cn2)c(C)n(C)c1C,x,0,x,x,x,x
O=C(NCc1ccccc1)c1ccc2nc(-c3ccco3)c(-c3ccco3)nc2c1,12,81*,4,102*,43*,69*
Cc1cc(F)ccc1NCC(=O)Nc1ccccc1Br,-43,5,-6,2,x,x
CN(CC(=O)NCc1ccccc1F)S(=O)(=O)c1ccc(Cl)cc1,x,-2,x,x,x,x
CNc1ccccc(C(=O)/C=C/c2ccccc2OC)c1=O,-99,41*,3,63*,29,62*
Cc1ccc(-n2nc3c(N4CCC(C(=O)NCc5cccc(F)c5)CC4)nnc(C)c3c2C)cc1,x,-1,x,x,x,x
Cc1ccc(C(=O)N/N=C/c2ccoc2)cc1C,x,7,x,x,x,x
CC(=O)Nc1sc(N/N=C/c2ccc(C)cc2)nc1-c1ccc(C)cc1,-38,12,x,24,x,x
COc1cc(NC(C)CCCN)c2ncccc2c1 (stereo unspecified),x,53*,x,x,32*,50*
CC(=O)N/N=C/c1cc(C(C)C)cc(/C=N/NC(C)=O)c1O,-27,100*,0,-8,92*,101*
COc1ccccc1NS(=O)(=O)c1ccc(C)c(NS(=O)(=O)c2cc(C(=O)O)cc(C)c2C)c1,x,2,x,x,x,x
O=C(c1ccccc1)c1c2c(cc3sc4ccccc4[n+]13)-c1cccc3cccc-2c13,29,116*,8,38,62*,71*
O=C1CCCC2=C1Sc1ccccc1N2,-4,69*,x,1,53*,78*
CC(C)(C)c1ccc(/C=N/NC(=S)Nc2cccnc2)cc1,-91,-3,-1,-23,x,x
COCCCn1c(=O)/c(=C\c2ccccc2OC(F)F)s/c1=C(/C#N)C(=O)N1CCOCC1,-28,+,0,11,0,-1
COc1ccc(-n2cccc2/C=C2\C(=N)N3N=C(c4ccco4)SC3=NC2=O)cc1,81*,66*,2,87*,28,81*
Cc1nnc(SCC(=O)NCc2ccccc2Cl)[nH]c1=O,-15,2,-1,3,x,x
CC(=O)Nc1ccc(N/C=C2/CCCC2=O)cc1,-62,80*,x,3,1,-2
CCOC(=O)c1nnc(-c2ccc(C)cc2)nc1Sc1ccccc1Cl,-3,-1,2,14,x,x
CCOc1ccc(S(=O)(=O)N2CCN(C(=O)c3ccncc3)CC2)cc1,x,5,x,x,x,x
COc1c(O)cccc1[C@H](O)C1CCN(CCc2ccc(F)cc2)CC1,x,56*,x,x,56*,60*
Cn1cc(-c2ccccc2C(=O)O)c(=O)c2cc(Cl)ccc21,x,4,x,x,x,x
O=C(Nc1ccc2c(c1)nc1n2CCN(C2CCCCC2)C1)NC1CCCCC1,-25,67*,-5,41,44*,54*
O=C(CSc1nnc(-c2ccco2)c(-c2ccco2)n1)c1ccccc1,40,43*,1,96*,43*,78*
Cc1ccc2c(c1)Sc1c(ccc3ccccc13)N2,-19,71*,x,40,80*,104*
SMILES,Mcl1 Bid PPI,MCL1-BIM inh,Bim-Mcl-1,Mcl1 Noxa PPI,Bcl-xL conf,MCL1 inh confirm
Cc1c2cc(O)c(=O)cc-2oc2cc(O)c(O)cc12,x,x,x,x,114*,x
CC(=O)c1ccc(NC(=O)NC2CC(=O)N(c3ccc4c(c3)OCCO4)C2)cc1 (stereo unspecified),x,-5,x,x,x,x
CCOC(=O)c1cnc(-n2[nH]c(C)cc2=O)[nH]c1=O,-164,74*,1,-9,5,81*
CC(C)Cc1nc(N2CCN(C(=O)C(C)C)CC2)c(C#N)c2c1CCC2,9,-2,-1,21,x,x
COc1cc(OC)c(-c2c3cc(O)c(=O)cc-3oc3cc(O)c(O)cc23)cc1OC,-85,-44,x,-70,x,x
Cc1ccc(NC(=O)CCNS(=O)(=O)c2ccccc2F)cc1S(=O)(=O)N1CCOCC1,x,0,x,x,x,x
N[C@@H](Cc1cc(I)c(Oc2cc(I)c(O)c(I)c2)c(I)c1)C(=O)O,x,-14,x,x,x,x
Nc1ccc(C(=O)N/N=C\c2cc(N=Nc3cccc4ccccc34)ccc2O)cc1,65*,66*,0,x,12,72*
Cc1cc(C)n(Cc2ccc(C(=O)O)cc2)n1,-18,4,-1,0,x,x
O=C(CCn1c(=O)c2ccccc2n(Cc2ccccc2)c1=O)NCc1ccc2c(c1)OCO2,4,-1,0,-4,x,x
Cc1cccc(NS(=O)(=O)c2cn(C)c(=O)n(C)c2=O)c1C,x,-4,x,x,x,x
COc1ccc(NC(=O)c2ccc(Cl)nc2)cc1S(=O)(=O)N1CCOCC1,x,10,x,x,x,x
Cc1ccc(CNC(=O)c2c(-c3ccccc3Cl)noc2C)cc1,x,-1,x,x,x,x
CCOC(=O)C1CCCN(C(=O)CCCn2nnnc2CN2CCC(C)CC2)C1 (stereo unspecified),x,0,x,x,x,x
COC(=O)COc1ccc(C2Nc3c(Cl)ccc(C(=O)O)c3C3C=CCC32)cc1 (stereo unspecified),-4,53*,-6,18,34*,32
O=C(O)c1cccc(NC(=S)N/N=C/c2cccc(O)c2)c1,-36,21,0,17,x,x
CCc1cccc(C)c1NC(=O)CN1CCN(S(=O)(=O)c2ccc(C(C)(C)C)cc2)CC1,x,0,x,x,x,x
O=c1cc(-c2ccc(O)cc2)oc2c(O)c(O)c(O)c(O)c12,-28,47*,x,34,15,54*
COC(=O)C1=C(O)/C(=C\c2ccc(CNS(=O)(=O)c3ccccc3)o2)N=C1C,-59,48*,-4,27,31*,54*
CC1Cc2ccccc2N1C(=O)Cn1cnc2ccccc21 (stereo unspecified),3,0,-2,5,x,x
CN(C)C(=O)C12CCC(C)(C(=O)C1Br)C2(C)C (stereo unspecified),-7,2,x,-8,x,x
CC(=O)[C@]1(O)Cc2c(O)c3c(c(O)c2[C@@H](O[C@H]2C[C@H](N)[C@H](O)[C@H](C)O2)C1)C(=O)c1ccccc1C3=O,x,+,x,x,+,+
O=C(O)CC(C(=O)O)N1C(=O)/C(=C/C=C/c2ccco2)SC1=S (stereo unspecified),-20,75*,x,85*,22,32
O=C(OCCN1C(=O)c2cccc3c(N4CCOCC4)ccc(c23)C1=O)c1ccc(Cl)cc1Cl,-26,63*,10,-151,-3,-2
CCOc1ccc(NC(=O)c2cccc(-n3cccc3)c2)cc1S(=O)(=O)N1CCOCC1,x,67*,x,x,4,56*
CCn1c(CSc2nccn2C)nc2cc(C(=O)O)ccc21,-9,65*,-2,19,33*,44*
COc1cccc2c1C(=O)c1c(O)c3c(c(O)c1C2=O)C[C@@](O)(C(=O)CO)C[C@@H]3O[C@H]1C[C@H](N)[C@@H](O)[C@H](C)O1,x,+,x,x,+,+
CCOC(=O)c1c(/N=C/c2cccc([N+](=O)[O-])c2O)sc(C)c1C,-16,55*,-1,27,16,22
O=C(N=Nc1c(O)[nH]c2ccccc12)c1cc(-c2cccs2)[nH]n1,-47,43*,x,46,12,31
